# Source: PubChem BioAssay (National Center for Advancing Translational Sciences (NCATS))
# An excerpt weighted towards active compounds, which were near 20% of everything screened.
# HCMV antiviral: human cytomegalovirus inhibition; HFF cells, HCMV-luciferase reporter, 72 h; hits give low values; activity change, negative = inhibition, % at 57.5 µM; 410,000 compounds, 4.5% hits; in the data active = activity change below about -60%; inconclusive = no clear call, values can overlap the other calls; inactive = above about -39%; also: % is scaled to controls: 0 for no effect and ±100 for the full control effect
#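 Steps: HFFs plated, 16 h 37C; compounds added; HCMV-luciferase added to MOI 1 PFU/cell; 72 h 37C; OneGlo reagent, 5 min room temperature; luminescence read, normalized to controls.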
# Shiga toxin inh: blocks Shiga toxin action in Vero cells; Vero cells, Shiga toxin protein synthesis inhibition reporter; inhibition, % at 38.7 µM; 290,000 compounds, 9.2% hits; AID 2315; in the data active = inhibition mostly above about 28%, no sharp cut-off; inactive = mostly below about 43%; also: 0% is about no effect
# Pf growth 48h: P. falciparum growth inhibition at 48 hours (one generation). P. falciparum luciferase growth in erythrocytes, 48 h. Potency, µM (highest dose often 28.7 µM), without a hit: at the top dose activity change, negative = inhibition, most hits filed as inhibitors. 310,000 compounds, 5.9% hits; also: potency is read from the fitted curve at half-maximal effect; % is scaled to controls: 0 for no effect and ±100 for the full control effect
#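 Luminescence readout; reporter = integrated firefly luciferase in P. falciparum. RBC culture at 2% hematocrit, 0.1% parasitemia final, 37 C/5% CO2; decreased signal taken as growth inhibition.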
# Pf growth 96h: P. falciparum growth inhibition at 96 hour, primary screen for plastid delayed-death inhibitors. P. falciparum luciferase reporter growth, 96 h. Potency, µM (top dose mostly 28.7 µM), for inactives: at the top dose activity change, negative = inhibition, usual class: inhibitors. 320,000 compounds, 6.9% hits; also: potency is read from the fitted curve at half-maximal effect; % is scaled to controls: 0 for no effect and ±100 for the full control effect
#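 P. falciparum expressing integrated firefly luciferase, in erythrocytes at 2% hematocrit, 0.05% parasitemia, incubated with compounds 96 h at 37 C, 5% CO2. Growth inhibition read as loss of luminescence; two-generation exposure targets delayed-death apicoplast inhibitors.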
# CHX counter: counter-screen for Shiga toxin inhibitors: cycloheximide protein synthesis inhibition. cell reporter, cycloheximide protein synthesis inhibition counterscreen. max response, %. 300,000 compounds, 12% hits; in the data active = max response mostly above about 13%, no sharp cut-off; inactive = mostly below about 14%; also: read at 38.3 µM for the half of the compounds with a filed dose; 0% is about no effect
# * marks the source's active call; other numbers are inactive results; i = inactive; ? = inconclusive; · = not tested or not shown; + = active, no number; [ ] = another dose, or the depositor's remark. Unless noted, calls follow the shape of the dose curve; as a rule, active = well fitted inhibition curve with a large enough effect; inconclusive = small, poorly fitted or top-dose-only effect, or another doubt; inactive = no such curve, though single readings can be large or run the other way.
SMILES,HCMV antiviral,Shiga toxin inh,Pf growth 48h,Pf growth 96h,CHX counter
C[C@@H]1CN([C@@H](C)CO)C(=O)c2cc(NC(=O)c3ccccc3)ccc2O[C@@H](C)CCCCO[C@@H]1CN(C)S(=O)(=O)c1ccc(F)cc1,21.4,·,·,·,·
COc1cc(NC(=S)NC(=O)c2cc(C)cc(C)c2)ccc1NC(=O)c1cccs1,-28.7,3.1,?,2.94µM*,7.5
Cc1cccc(N2C(=O)CC(Sc3nccc(C)n3)C2=O)c1 (configuration not stated),-97.6*,-5.1,0.0%,2.8%,-1.8
N#C/C(=C/c1cccs1)c1ccccn1,70.6,72.5*,98.2%,75.3%,34.9*
COCCn1c(C)cc(O)c(C(c2ccc(OC)cc2)N2CCCCC2)c1=O (configuration not stated),-10.1,·,·,·,·
CCCCCC1CC(CC(=O)Nc2nncs2)C(=O)O1 (configuration not stated),31.9,9.5,-5.3%,7.38µM*,1.3
CCN(C(=O)c1cc(Cl)ccc1OC)c1ccccc1C,-30.3,-3.0,?,-3.2%,7.1
O=C(O)CCCC(=O)Nc1nc(-c2ccccc2)cs1,-25.2,-9.8,12.7%,2.5%,-2.7
Cc1cc(C)n2nc(C(=O)OCC(=O)NC(=O)c3ccccc3)nc2n1,-4.6,·,20.0%,16.3%,·
Brc1ccccc1OCCCN1CCOCC1,73.4,50.3*,23.7%,9.1%,32.2*
O=C(Nc1ccc(N2CCN(C(=O)c3ccco3)CC2)c(Cl)c1)c1cc2ccccc2o1,-99.3*,52.0,2.94µM*,-2.1%,22.9*
Cc1sc2ncn(CC(=O)NCCCC(=O)Nc3ccc(C(C)C)cc3)c(=O)c2c1C,-75.9*,-5.0,20.3%,-3.2%,-1.5
CCN(CC)S(=O)(=O)c1cc(NC(=O)CSc2nc3c(cc2C#N)C(=O)CC(C)(C)C3)ccc1C,-85.4*,0.8,3.7µM*,2.62µM*,-0.7
O=C(NCCc1ccccc1)c1ccc2c(c1)N(Cc1ccc(F)cc1Cl)C(=O)CS2,-15.8,·,·,·,·
CCCc1nnc(NC(=O)CCC(=O)N2CCN(Cc3ccc(F)cc3)CC2)s1,32.0,0.8,1.3%,?,-1.1
CC(C)(C)NC(=O)CN(CCN1CCOCC1)C(=O)CNS(=O)(=O)c1ccccc1,-0.7,0.5,9.4%,18.7%,-3.3
COc1ccc(-n2ncc3c2CC(C)(C)CC3NC(=O)CCCN2CCCC2=O)cc1 (configuration not stated),0.0,-15.0,-8.6%,26.2%,-4.5
COC(=O)C1=C(C)N(Cc2ccccc2)C(=NCc2cccc(Cl)c2)N[C@H]1c1cccc(F)c1,·,-16.9,8.28µM*,?,-10.4
COc1cc(OC)c(OC)cc1/C=C1/C(=O)N=C(N)N1C,-18.7,-1.4,-19.7%,-31.5%[5.75 µM],1.5
CCO[C@H]1OC(C(=O)NC2CC2)=C[C@@H](c2ccc3c(c2)OCO3)[C@@H]1CCCO,15.0,-12.1,-3.5%,-18.1%,10.8
COc1ccc(CNS(=O)(=O)c2ccc3c(c2)NC(=O)CS3)cc1,4.7,10.3,26.6%,?,7.1
Cc1cc(C)c2c(N)c(C(=O)Nc3ccccc3Br)sc2n1,47.6,38.8*,71.1%,?,24.2*
COc1cc(NC(=O)c2ccc(N)nc2)cc(C(=O)Nc2cccc(C(F)(F)F)c2)c1,19.9,54.8*,0.738µM*,0.738µM*,13.1
COc1ccc(C2CC2/C(C)=N/OC(=O)c2ccc(F)cc2)cc1 (configuration not stated),-39.5,39.4,41.7%,?,9.1
CCc1c(C(=O)Nc2ccc(OC)cc2)[nH]c(C)c1C(C)=O,125.7,28.9*,?,113.1%,21.3*
SMILES,HCMV antiviral,Shiga toxin inh,Pf growth 48h,Pf growth 96h,CHX counter
Cc1cccc(NC(=O)N2CCN(C(=O)c3nsc4ccccc34)CC2)c1C,+,·,·,·,·
COc1ccc(C2CC(=O)c3cc(-c4nc(-c5ccc(Cl)cc5)cs4)c(=O)[nH]c3C2)cc1OC (configuration not stated),-10.8,·,·,·,·
COc1ccc([C@]23Cc4cc(OC)c(OC)cc4C(O2)c2c(cc(C)oc2=O)O3)cc1,·,i,?,0.338µM*,1.1
Cc1ccccc1C(=O)N1CCN(c2ccc(NC(=S)NC(=O)c3cccs3)cc2)CC1,-13.0,-6.4,9.28µM*,-3.0%,12.7
Cc1cc(=O)oc2cc(NC(=O)c3ccnn3C)ccc12,·,26.2,88.2%,?,16.7*
O=C(CCS(=O)(=O)c1ccccc1)NC12CC3CC(CC(C3)C1)C2,-23.9,48.3,·,92.7%,25.2*
O=C(OCc1cccc(C(F)(F)F)c1)c1cc([N+](=O)[O-])ccc1N1CCOCC1,-30.6,·,?,?,·
Cc1ccc(-c2csc3nc(=O)c(C)nn23)cc1,-3.3,-3.7,30.6%,5.22µM*,5.7
CC1=C(c2ccc(C)cc2)S(=O)(=O)N(Cc2ccc(C(=O)NCc3ccccc3F)cc2)C1=O,-1.4,·,·,·,·
Cc1ccc(C(=O)CSc2nnc(C(C)C)n2C)cc1C,8.2,9.9,38.8%,i,-0.7
O=[N+]([O-])c1ccc2nc(CCCc3nc4ccc([N+](=O)[O-])cc4[nH]3)[nH]c2c1,-12.8,52.5*,-26.2%,52.1%,14.5
CCCCc1nc(N2CCOCC2)c(C#N)c2c1COC(C)(C)C2,22.1,-5.6,6.57µM*,9.28µM*,-3.2
Cn1ncc2c(Nc3cccc(C#N)c3)ncnc21,-8.8,·,·,·,·
COc1ccc(C(=O)CNc2ccccc2Br)cc1,2.8,73.7*,32.7%,?,41.1*
c1ccc(N2CCN(c3nc4ccccc4[nH]3)CC2)nc1,38.7,49.3*,155.2%,59.4%,22.4*
Cc1nn2c(nc(N3CCOCC3)c3ccccc32)c1C=C(C#N)C#N,18.7,11.1,5.7%,23.4%,-5.2
Clc1ccc(-c2csc3ncnc(NCCN4CCOCC4)c23)cc1,-75.0*,-11.3,·,?,-6.2
COC(=O)c1[nH]nc(-c2ccccc2)c1-c1ccccc1,12.3,·,·,·,·
CN(C)c1ncc(CN2CCC(C(=O)Nc3ccc(-n4cccn4)cc3)CC2)s1,-5.8,-11.4,2.62µM*,17.3%,-1.3
S=C(NCCN1CCOCC1)N/N=C/c1c2ccccc2cc2ccccc12,-0.1,21.9,-15.9%,·,13.4
COc1cc(C(C)=O)ccc1OCC(=O)N(CCC1=CCCCC1)c1c(N)n(Cc2ccccc2)c(=O)[nH]c1=O,14.1,·,?,?,·
CNc1nc2c(c(=O)n(C)c(=O)n2C)n1Cc1ccccc1,-65.2*,-5.6,6.8%,7.8%,-2.9
